Gal4-VP16 FLuc – VP16 counterscreen qHTS for inhibitors of ROR gamma transcriptional activity; Potency, µM (series often up to 53.6 µM), inactives show at the highest dose activity, negative = inhibition, actives largely listed as inhibitors; Drosophila S2 Gal4-VP16 UAS-luciferase, luminescence, 20 h; 3.5% of 310,000 active;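 also: Gal4-VP16 expression switched on by copper sulfate through the metallothionein promoter; % is scaled to controls: 0 for no effect and ±100 for the full control effect; nearly all actives have a fitted effect of over 50% in size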
Mito fusion act – qHTS Assay for Small Molecule Inhibitors of Mitochondrial Division or Activators of Mitochondrial Fusion. Potency, µM (titrated, usually from 46.1 µM), inactives show at the highest dose growth rescue (activation), most hits filed as activators. AID 485298, 2010. S. cerevisiae fusion-defective mutant growth rescue, CellTiterGlo 48 h. 0.23% of 320,000 active; also: % of control where 0% means no effect; nearly all actives have a fitted effect of over 45% in size
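Growth-rescue viability read-out: after 48 h at the non-permissive 37C in glycerol/ethanol YPEG, yeast mitochondrial fusion mutants are measured by CellTiterGlo luminescence; compounds (23 nl pinned per well) restoring growth score as division inhibitors or fusion activators.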
Integrin act MD – qHTS for Activators of Integrin-Mediated Alleviation for Muscular Dystrophy; 0.064% of 350,000 active; AID 624291, 2012; alpha7betagal myoblasts, beta-gal FDG fluorescence, 48 h; Potency, µM (doses to about 38.3 µM), for inactives: top-dose activation, actives largely listed as activators;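 also: 100% = response of the positive control SU9516; nearly all actives have a fitted effect of over 60% in size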
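alpha7betagal+/- myoblasts (passage 13, 250/well) treated 48 h at 37C with compounds at 1:260 dilution of DMSO stock. Lysed, then beta-galactosidase activity read as FDG fluorescence (ex 480/em 540) after 30 min, with pre-read for autofluorescence.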
uPA surface inh – qHTS for Inhibitors of Cell Surface uPA Generation. Potency, µM (series often up to 38.3 µM), for the others: at the top dose activity change, negative = inhibition, actives largely listed as inhibitors. 0.31% of 330,000 active. cell surface uPA generation assay, qHTS; active = well fitted inhibition curve with a large enough effect; inconclusive = small, poorly fitted or top-dose-only effect; inactive = no such curve, though single readings can be large or run the other way; tested in mouse RAW 264.7 cells; also: % is scaled to controls: 0 for no effect and ±100 for the full control effect; nearly all actives have a fitted effect of over 55% in size
RORgamma inh – qHTS for inhibitors of ROR gamma transcriptional activity; Potency, µM (titrated, usually from 53.6 µM), for inactives: at the top dose activity change, negative = inhibition, most hits filed as inhibitors; Drosophila S2 Gal4-RORgamma UAS-luciferase reporter, 20 h; 5.4% of 310,000 active; Nuclear receptor ROR-gamma (Mus musculus), P51450; AID 2551, 2010; also: % is scaled to controls: 0 for no effect and ±100 for the full control effect; nearly all actives have a fitted effect of over 60% in size
Target sequence (P51450 whole entry, looked up, the tested form may be a part): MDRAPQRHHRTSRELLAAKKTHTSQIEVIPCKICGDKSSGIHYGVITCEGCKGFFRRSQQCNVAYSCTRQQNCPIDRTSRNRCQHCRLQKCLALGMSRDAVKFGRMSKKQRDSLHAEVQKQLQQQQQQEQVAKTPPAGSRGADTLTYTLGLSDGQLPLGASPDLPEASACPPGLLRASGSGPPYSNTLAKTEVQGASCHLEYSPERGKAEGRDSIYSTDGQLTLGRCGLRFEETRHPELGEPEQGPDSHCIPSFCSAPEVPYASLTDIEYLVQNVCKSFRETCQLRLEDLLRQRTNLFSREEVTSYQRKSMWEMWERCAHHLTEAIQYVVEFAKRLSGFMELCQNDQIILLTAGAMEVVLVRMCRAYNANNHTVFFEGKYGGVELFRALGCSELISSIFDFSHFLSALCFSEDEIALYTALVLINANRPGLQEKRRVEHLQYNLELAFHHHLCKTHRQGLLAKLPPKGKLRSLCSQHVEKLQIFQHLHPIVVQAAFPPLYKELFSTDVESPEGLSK
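A Gal4/UAS one-hybrid system in insect cells: metallothionein-promoter Gal4–ROR gamma fusion plus Photinus luciferase reporter. Copper sulfate 700 uM final, 20 hr ambient incubation, luminescent detection after 10 min with reagent.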
Chronic BCR inh – qHTS Assay to Find Inhibitors of Chronic Active B-Cell Receptor Signaling. ABC-DLBCL IkBa-CBG/CBR reporter, luminescence ratio, 4 h. Potency, µM (highest dose often 46.1 µM), for inactives: at the top dose activity change, negative = inhibition, most hits filed as inhibitors. 0.05% of 340,000 active. AID 493014, 2011; active = well fitted inhibition curve with a large enough effect in the signal ratio, with a control signal flat, not every such curve was filed as active; inconclusive = small, poorly fitted or top-dose-only effect, or effect the other way, or a change in a side signal; the % refers to the signal ratio;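 also: plate controls were basal doxycycline-induced cells for no effect and cells given 10 µM MG132 for full effect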
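Cell line TMD8 (human ABC DLBCL), stably expressing tet-inducible CBG68-IkBa fusion and CBR; IMDM/0.5% FBS; cpd up to 46 uM; dox induction, 4 h, 37C/5% CO2; dual luminescence; green/red ratio; MG132 control.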
The depositor's hits bear a star; u = inconclusive; x = no result given; [ ] = dose if it differs, or a comment. Hits are enriched below; roughly 5.5% of the tested compounds scored in any of these assays. Unless noted, calls follow the shape of the dose curve; as a rule, active = well fitted curve in the direction sought with a large enough effect; inconclusive = small, poorly fitted or top-dose-only effect, or another doubt; inactive = no such curve, though single readings can be large; an effect the other way counts as inactive or inconclusive. Potency is read from the fitted curve at half-maximal effect.

SMILES	Gal4-VP16 FLuc	Mito fusion act	Integrin act MD	uPA surface inh	RORgamma inh	Chronic BCR inh
Cc1nc(S/C(=C/c2ccc(-c3ccc(Cl)cc3)o2)C(=O)O)n[nH]1	2.82µM*	-0.6%	-9.4%	-4.4%	1.41µM*	u
CN(CC(=O)Nc1ccccc1N1CCCC1)S(=O)(=O)c1ccc(F)cc1	x	16.6%	-13.4%	0.1%	x	-8.3%
CN1/C(=C\C(=S)NC(=O)c2ccccc2Cl)C(C)(C)c2ccccc21	20µM*	18.6%	-29.4%	-9.9%	7.94µM*	-13.7%
C[C@H](Cc1ccccc1)Nc1ncnc2c1ncn2[C@@H]1O[C@H](CO)[C@@H](O)[C@H]1O	x	-7.4%	x	-1.9%	x	u
COc1ccccc1-c1nnc(SC/C(O)=C(\C#N)c2nc3ccccc3[nH]2)n1C1CCCCC1	11.2µM*	x	27.9%	-2.5%	7.08µM*	u
O=C(NCCN1C(=O)CCC1=O)c1ccncc1	-2.0%	-3.1%	10.5%	-5.5%	5.62µM*	-0.4%
COC(=O)N(C)C[C@@H]1OCc2cnnn2CCCC(=O)N([C@H](C)CO)C[C@@H]1C	x	x	-5.6%	x	x	x
C=CCN1C(=O)C(Cc2ccc(OC)cc2)S/C1=N\N=C\c1cccs1 (centres undefined)	9.5%	0.0%	1.9%	-4.9%	2.4%	-6.4%
S=C1NC[C@H](Cc2ccccc2)N1CCc1cccc2ccccc12	5.62µM*	9.0%	-18.0%	-6.0%	1µM*	-0.6%
Cc1cccc(/C=N/NC(=O)c2ccc3c(c2)OCCO3)c1O	2.51µM*	-6.2%	x	x	3.55µM*	u
Cc1cnc(CN2CCc3c([nH]c4ccccc34)C2CC(C)C)[nH]1 (centres undefined)	11.2%	18.6%	-19.6%	-1.2%	-32.8%	u
Cc1ccc(Cl)cc1Nc1nc(-c2sc(NC(=O)c3ccco3)nc2C)cs1	-5.2%	-1.1%	-0.6%	7.94µM*	5.6%	u
CCNC(=S)N1CCN=C1Nc1nc(C)cc(C)n1	9.2%	2.0%	14.4%	-6.7%	17.8µM*	-7.0%
CCOc1ccc(-c2[nH]ncc2Oc2ccccc2OCC)c(O)c1	u	12.2%	-13.4%	2.2%	10µM*	-13.9%
CCCn1c(=S)[nH]c2cc(C(=O)N3CCN(C)CC3)ccc2c1=O	x	x	1.4%	x	x	x
CCCCN(C(=O)C1CC(=O)N(CCc2ccc(OC)c(OC)c2)C1)c1c(N)n(CCCC)c(=O)[nH]c1=O (centres undefined)	x	-6.8%	3.6%	-0.4%	x	0.2%
S=C1NCN(Cc2cccnc2)CN1Cc1ccccc1	3.6%	-5.6%	14.5%	-7.3%	u	2.0%
COCCN(C(=O)c1cc(OC)c(OC)c(OC)c1)c1c(N)n(Cc2ccccc2)c(=O)[nH]c1=O	10.2%	0.6%	7.5%	-5.4%	10.5%	2.5%
CC(C)(C)C(=O)NC(=S)NNC(=O)c1ccc(-c2ccccc2)cc1	15.8µM*	-31.1%	-49.4%	u	u	u
CCOC(=O)c1sc(SC)c2c1CCCC2=O	-1.3%	1.1%	0.0%	-5.9%	-12.3%	-20.5%
COc1cccc(OCc2cc(C(=O)N(C)CCOc3ccc(C)cc3)no2)c1	u	2.3%	-49.8%	6.0%	u	6.3%
C(=N\Nc1nc2ccccc2[nH]1)/c1ccc2c(c1)OCCO2	u	4.5%	-20.1%	u	5.62µM*	u
COc1ccc(OCC2Cc3c(-c4ccccc4)nc4c(c3CO2)CN(CCOc2ccccc2)CC4)cc1 (centres undefined)	-2.7%[10 µM]	x	x	x	16.4%[10 µM]	x
COc1ccc(C(=S)Nc2ccc(C)cc2)cc1	13.4%	-5.4%	-13.5%	-3.4%	12.6µM*	1.0%
